# Experimental data as given in PubChem BioAssay (NCI).
# The panel holds about 79,000 compounds, 15% with a hit somewhere; the sample as a whole holds those more often. The source made the active and inactive calls. Rule as the data show it: active = growth inhibition above about 70%; inactive = the rest. Where a SMILES comes first, the peptide text is derived from it. [ ]: non-standard residue; d: D form. ΔPro = O=C(O)[CH]1C=CCN1
# Test: NCI Yeast Anticancer Drug Screen. Data for the rad50 strain (AID 155);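 also: 0% = growth of vehicle-only cultures of the same strain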
# Conditions: S. cerevisiae rad50 strain growth inhibition; at 50.0 µM; stronger effect = higher value
# Summary of the method: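 Cells are treated with compound, grown, and their growth is then scored against vehicle-only cultures of the same repair-deficient yeast strain.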
row,Compound,growth inhibition
1,N#Cc1c(C#N)c(-c2ccccc2)n(-c2ccccc2)c1N,10.7% (inactive)
2,Cc1ccc(S(=O)(=O)N2CCSCCSCCSCCSCC2)cc1,-1.3% (inactive)
3,CCCOc1cc2c(cc1C(C)(C)c1ccccc1)OCO2,-16.9% (inactive)
4,CC(=O)NC(CCCc1ccccc1)C(=O)O (stereo not given),7.65% (inactive)
5,CC1CC(=O)N2CCCNC2=C1C#N (stereo not given),-0.55% (inactive)
6,N#C/C(=C\c1c[nH]c2ccccc12)c1ccc([N+](=O)[O-])cc1,-13.9% (inactive)
7,CCCCCCCCCCCCCCCCS(=O)(=O)N/N=C/c1ccc(N(C)C)cc1,26.1% (inactive)
8,O=C(O)C1C=CCN1C(=O)C1C=CCN1C(=O)C1C=CCN1 (stereo not given) (H-[ΔPro]-[ΔPro]-[ΔPro]-OH; configuration not given here),-68.7% (inactive)
9,Nc1nc2c(c(-c3ccccc3)n1)CN(CCCC(=O)O)C2=O,5.75% (inactive)
10,S=c1[nH]c(=S)c2nnn(-c3ccccc3)c2[nH]1,-47% (inactive)
11,[Cu+2].[O-]C1c2c(ccc3ccccc23)-c2ccccc2C1N=Nc1ccccc1.[O-]c1c(N=Nc2ccccc2)c2ccccc2c2ccc3ccccc3c12 (stereo not given),-19.1% (inactive)
12,CCC(C)NC(=O)C1C2CCC(C2)C1C(=O)NC(C)CC (stereo not given),10.7% (inactive)
13,CN(C)c1ccc(/C=N/NC(=O)c2cnc3ccccc3c2)cc1,-7.05% (inactive)
14,CCOC(=O)c1ccc(NC(=O)Oc2ccc(C=O)cc2OC)cc1,5.7% (inactive)
15,O=C(Nc1cc(Cl)c(I)cc1Cl)C(F)(F)F,55.4% (inactive)
16,[Mn+2].[Mn+2].c1ccc2c(c1)-c1nc-2nc2[n-]c(nc3nc(nc4[n-]c(n1)c1ccccc41)-c1ccccc1-3)c1cc3c4nc5nc(nc6[n-]c(nc7nc(nc([n-]4)c3cc21)-c1ccccc1-7)c1ccccc61)-c1ccccc1-5,15.4% (inactive)
17,COC(=O)c1nc(N)nc(C(=O)OC)c1C(=O)c1ccc(Cl)cc1Cl,7.25% (inactive)
18,CCOC(=O)CSc1[nH]c2nc(C)nc(Cl)c2c1C#N,-20.7% (inactive)
19,O=C(O)CCCCl,12.3% (inactive)
20,OCC=C1CCCCCC1,4.9% (inactive)

row,Compound,growth inhibition
1,Cc1ncc([N+](=O)[O-])n1CCNC(=O)CCC(=O)NCCCn1ccnc1[N+](=O)[O-],-16.1% (inactive)
2,COc1cc(C(=O)Nc2ccc(S(=O)(=O)Nc3nc(C)cc(C)n3)cc2)cc(OC)c1OC,-10.7% (inactive)
3,O=C1c2ccccc2C2(O)Oc3cccc(O)c3C12O (stereo not given),6.45% (inactive)
4,CCc1ccc(C(O)C(=O)O)cc1 (stereo not given),4.6% (inactive)
5,O=C(Sc1ccccc1)C1OC1c1ccccc1 (stereo not given),70.2% (active)
6,O=C1OC(c2cccc(Cl)c2)=N/C1=C\c1cccc([N+](=O)[O-])c1,15.5% (inactive)
7,CC12CCCC3(CC(=O)C(C)(C)C3C(=O)C1)C2 (stereo not given),-13.9% (inactive)
8,N#Cc1c(-c2ccccc2)ssc1=S,31.4% (inactive)
9,CC[N+](C)(CC)c1cccc(OC(=O)Nc2ccc(OC)cc2)c1,6% (inactive)
10,Cc1ncc([N+](=O)[O-])n1CCNC(=O)CCn1ccnc1[N+](=O)[O-],10.2% (inactive)
11,COc1ccc(-c2c(-c3ccccc3)c(-c3ccccc3)nn2-c2ccccc2)cc1,45.2% (inactive)
12,N#C/C(=N\NC(=O)c1cccc(C(=O)N/N=C(\C#N)c2ccccc2Cl)n1)c1ccccc1Cl,-0.95% (inactive)
13,[C-]#[N+]C1(c2ccccc2)C2CC3CC(C2)CC1C3 (stereo not given),-1.7% (inactive)
14,[Zn+2].c1ccc(-c2c3nc(c(-c4ccccc4)c4[n-]c(c(-c5ccccc5)c5nc(c(-c6ccccc6)c6[n-]c2c2ccccc62)-c2ccccc2-5)c2ccccc42)-c2ccccc2-3)cc1,-37.5% (inactive)
15,O=C(Nc1ccccc1)SC1CCCCC1,-4.6% (inactive)
16,O=C(Nc1ccc(Cl)c(Cl)c1)c1ccc(C(=O)Nc2ccc(Cl)c(Cl)c2)cc1,8.35% (inactive)
17,O=C(CN1CCOCC1)Nc1ccc(S(=O)(=O)c2ccc([N+](=O)[O-])cc2)cc1,52.3% (inactive)
18,CCCCOC(=O)/C=C/C(=O)N1CCN(C(=O)/C=C/C(=O)OCCCC)C(C)C1 (stereo not given),33.7% (inactive)
19,O=C(c1ccccc1)c1ccc(Cl)c(Cl)c1,-5.3% (inactive)
20,CNc1ccccc1C(=O)N/N=C/c1c(O)ccc2ccccc12,-3.15% (inactive)
